Most compounds without a hit are left out; they make up all but 3.4% or so of the library.
proKLK7 act: proKLK7 zymogen activators, primary screen, biochemical, fluorescence intensity | Kallikrein-7 (Homo sapiens), P49862 | purified proKLK7, EDANS-DABCYL substrate fluorescence; 100% is mature enzyme control, 0% vehicle | activation, % at 7 µM | 370,000 tested, 0.9% active;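 active means activation above the mean of all tested compounds plus 3 SD, computed per campaign excluding outliers beyond control limits, cut at about 13% in these data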
ADAM10 inh: human ADAM10 inhibitors, primary screen, biochemical, QFRET, HTS; recombinant ADAM10, EDANS/DABCYL FRET peptide cleavage, 3 h; AID 720582, 2013; inhibition, % at 7 µM; 370,000 tested, 0.62% active;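 active means inhibition above a per-campaign cutoff equal to the mean of compounds falling between control-based bounds plus 3 SD, cut at about 20% in these data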;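 further: 0% = DMSO wells while the 100% control is not disclosed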
PLCg1 inh: PLC-gamma1 enzyme inhibitors, primary screen, biochemical, fluorescence, purified enzyme; fluorogenic substrate; 370,000 tested, 0.84% active; 1-phosphatidylinositol 4,5-bisphosphate phosphodiesterase gamma-1 (Homo sapiens), P19174; inhibition, % at 12.2 µM; in the data active means inhibition above about 9.5%
ADAM17 inh: ADAM17 inhibitors, primary screen, biochemical, QFRET; Disintegrin and metalloproteinase domain-containing protein 17 (Homo sapiens), P78536; recombinant ADAM17, EDANS/DABCYL FRET peptide cleavage; inhibition, % at 6.95 µM; 370,000 tested, 0.83% active; AID 720648, 2013;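 active means inhibition above the mean of compounds lying between control limits plus 3 SD, set per campaign, cut at about 8.5% in these data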;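 further: 0% = DMSO-only wells as the low control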
HGIII-sPLA2 inh: human group III sPLA2 inhibitors, primary screen, biochemical, QFRET, BODIPY PC-A2 liposome substrate. Group 3 secretory phospholipase A2 (Homo sapiens), Q9NZ20. QFRET BODIPY PC-A2 liposome hydrolysis, fluorescence. inhibition, % at 12.2 µM. 370,000 tested, 0.56% active;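 active means inhibition above mean plus 3 SD of compounds lying within the high and low control bounds, cut at about 19% in these data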;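 further: 0% = median of test compound wells and 100% = no enzyme DMSO wells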
PLC-beta3 inh: human PLC-beta3 inhibitors, primary screen, biochemical, fluorescence; 370,000 tested, 0.18% active; Purified PLC-beta3, fluorogenic substrate; inhibition, % at 12.2 µM; 1-phosphatidylinositol 4,5-bisphosphate phosphodiesterase beta-3 (Homo sapiens), Q01970; in the data active means inhibition above about 11%;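 further: 0% = median of compound wells on plate and 100% = full blocker control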
ADAM10 ctr: ADAM10 inhibitors, counter-screen for ADAM17 exosite inhibitor project, biochemical, FRET, human ADAM10. inhibition, % at 6.95 µM. AID 743256, 2014. recombinant ADAM10, EDANS/DABCYL FRET peptide cleavage, 3 h. shares compounds with ADAM17 inh. 2,900 tested, 47% active;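 active means mean inhibition over the triplicate runs exceeds the activity threshold set in the earlier primary screen, cut at about 20% in these data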;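 further: 0% = DMSO wells and 100% = marimastat wells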
ADAM17 confirm: ADAM17 inhibitors, hit retest, confirmation, biochemical, QFRET peptide cleavage; 2,900 tested, 65% active; inhibition, % at 6.95 µM; recombinant ADAM17, EDANS/DABCYL QFRET peptide cleavage; shares compounds with ADAM17 inh;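 active means mean inhibition across replicates above the hit cutoff set in the primary screen, cut at about 8.5% in these data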;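 further: 0% = DMSO wells and 100% = marimastat wells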
* hit, by the source's call.

Results for CCCn1c(C)cc(C(=O)COC(=O)c2cc(S(=O)(=O)NCC(C)C)c(Cl)cc2Cl)c1C ?
proKLK7 act: 1.3; ADAM10 inh: 14.9; PLCg1 inh: 7.3; ADAM17 inh: 10.4*; HGIII-sPLA2 inh: -24.5; PLC-beta3 inh: 3.9; ADAM10 ctr: 20.1*; ADAM17 confirm: 9.7*

Results for COC(=O)[C@]12C[C@H](CC(=O)NCC3CCCCC3)C(=O)N(CCc3ccc(OC)c(OC)c3)C1=C[C@H](COCc1ccccc1)O[C@@H]2C ?
proKLK7 act: 1.0; ADAM10 inh: 5.9; PLCg1 inh: 5.0; ADAM17 inh: 10.6*; HGIII-sPLA2 inh: -6.2; PLC-beta3 inh: 5.0; ADAM10 ctr: 26.0*; ADAM17 confirm: 9.1*

How did Fc1ccc(Cn2c(SCc3ccc(F)c(F)c3)nnc2C(F)(F)F)cc1 do in these assays?
proKLK7 act: 0.4; ADAM10 inh: 8.5; PLCg1 inh: -5.2; ADAM17 inh: 2.8; HGIII-sPLA2 inh: -4.9; PLC-beta3 inh: -1.5

What do the screens show for `OCCCn1c(C2CCCN2c2nc(-c3ccc(F)cc3)cs2)nc2cc(Cl)c(Cl)cc21` (stereo unspecified)?
proKLK7 act: -1.2; ADAM10 inh: 12.0; PLCg1 inh: 5.0; ADAM17 inh: 9.5*; HGIII-sPLA2 inh: -3.1; PLC-beta3 inh: 6.9; ADAM10 ctr: 19.2; ADAM17 confirm: 11.3*

Results for CCCNc1ncnc2onc(C)c12 ?
proKLK7 act: 0.3; ADAM10 inh: 5.4; PLCg1 inh: 4.6; ADAM17 inh: 9.8*; HGIII-sPLA2 inh: -3.9; PLC-beta3 inh: 6.5; ADAM10 ctr: 10.7; ADAM17 confirm: 8.6

What do the screens show for `COc1cc(/C=N/n2c(-c3ccc4c(c3)NC(=O)CO4)csc2=Nc2cccc(C)c2)ccc1O`?
proKLK7 act: -3.4; ADAM10 inh: 16.0; PLCg1 inh: -41.8; ADAM17 inh: 9.3*; HGIII-sPLA2 inh: 3.4; PLC-beta3 inh: -62.2; ADAM10 ctr: -16.8; ADAM17 confirm: 9.8*

What do the screens show for `NC(=O)CC(NC(=O)c1ccc(Br)cc1)c1ccc(N2CCN(c3ccccc3)CC2)c([N+](=O)[O-])c1` (stereo unspecified)?
proKLK7 act: 0.2; ADAM10 inh: 4.8; PLCg1 inh: 2.9; ADAM17 inh: -2.3; HGIII-sPLA2 inh: -4.3; PLC-beta3 inh: 1.4

Results for CCOc1cccc(-c2c(C(=O)N/N=C/c3ccc(C)s3)nnn2-c2nonc2N)c1 ?
proKLK7 act: 0.5; ADAM10 inh: 12.8; PLCg1 inh: -10.0; ADAM17 inh: 9.7*; HGIII-sPLA2 inh: -28.1; PLC-beta3 inh: -26.7; ADAM10 ctr: -20.0; ADAM17 confirm: 2.8

How did Fc1ccc(Cn2c(SCc3ccc(F)c(C(F)(F)F)c3)nnc2C(F)(F)F)cc1 do in these assays?
proKLK7 act: 0.3; ADAM10 inh: 15.9; PLCg1 inh: -3.0; ADAM17 inh: 8.8*; HGIII-sPLA2 inh: 1.4; PLC-beta3 inh: -3.5; ADAM10 ctr: 37.1*; ADAM17 confirm: 16.9*

What do the screens show for `Cc1cc(N2CCOCC2)nc2ccc(NC(=O)C3CCCCC3)cc12`?
proKLK7 act: -1.2; ADAM10 inh: -170.7; PLCg1 inh: -0.4; ADAM17 inh: -59.0; HGIII-sPLA2 inh: 15.0; PLC-beta3 inh: -12.8

What do the screens show for `COc1ccc(OCC(=O)Nc2c(Cl)ccc3nsnc23)cc1`?
proKLK7 act: -0.3; ADAM10 inh: 7.4; PLCg1 inh: 2.7; ADAM17 inh: 1.5; HGIII-sPLA2 inh: 0.4; PLC-beta3 inh: -1.1

What do the screens show for `O=[N+]([O-])/C(C(Cl)=C(Cl)Cl)=C(/Sc1ccccc1)N1CCCCC1`?
proKLK7 act: -0.3; ADAM10 inh: -2.0; PLCg1 inh: 0.0; ADAM17 inh: -3.6; HGIII-sPLA2 inh: 15.3; PLC-beta3 inh: -3.9

How did O=C(O)c1ccccc1C(=O)Nc1cc(C(F)(F)F)ccc1N1CCCC1 do in these assays?
proKLK7 act: 0.6; ADAM10 inh: 2.0; PLCg1 inh: 10.4*; ADAM17 inh: 10.3*; HGIII-sPLA2 inh: 3.9; PLC-beta3 inh: 2.6; ADAM10 ctr: 8.4; ADAM17 confirm: 4.1

How did CCN1C(=O)c2cccc3c(S(=O)(=O)Nc4ncccc4C)ccc1c23 do in these assays?
proKLK7 act: 4.8; ADAM10 inh: -42.5; PLCg1 inh: -217.6; ADAM17 inh: -11.3; HGIII-sPLA2 inh: 0.2; PLC-beta3 inh: -226.1

What do the screens show for `Cc1[nH]c2ccc(C(=O)NCCCN(C)C3CCCCC3)cc2c1C`?
proKLK7 act: 0.6; ADAM10 inh: 0.1; PLCg1 inh: -4.2; ADAM17 inh: 8.7*; HGIII-sPLA2 inh: -7.3; PLC-beta3 inh: -14.4; ADAM10 ctr: -49.3; ADAM17 confirm: -10.3

How did COCC1CN(CCc2ccc(F)cc2)S(=O)(=O)c2c(F)cccc2O1 (stereo unspecified) do in these assays?
proKLK7 act: -0.1; ADAM10 inh: -6.7; PLCg1 inh: 0.3; ADAM17 inh: -1.8; HGIII-sPLA2 inh: 16.5; PLC-beta3 inh: 1.3

Results for COc1cc(C=C(c2nc3ccccc3s2)c2nc3ccccc3s2)ccc1O ?
proKLK7 act: 0.0; ADAM10 inh: 17.6; PLCg1 inh: -62.8; ADAM17 inh: 9.6*; HGIII-sPLA2 inh: -46.1; PLC-beta3 inh: -64.2; ADAM10 ctr: 20.1*; ADAM17 confirm: 13.6*

What do the screens show for `CCN1CCN(c2nnc(-c3ccccc3)c3ccccc23)CC1`?
proKLK7 act: 0.0; ADAM10 inh: 2.7; PLCg1 inh: 3.9; ADAM17 inh: 1.0; HGIII-sPLA2 inh: -1.0; PLC-beta3 inh: -2.7

How did CC1(C)N=C(N)N=C(N)N1c1ccccc1 do in these assays?
proKLK7 act: -0.1; ADAM10 inh: 7.4; PLCg1 inh: 1.9; ADAM17 inh: 1.4; HGIII-sPLA2 inh: 8.6; PLC-beta3 inh: 6.5

What do the screens show for `CN(Cc1cccs1)C(=O)CCc1ccc(S(=O)(=O)N2CCOCC2)cc1`?
proKLK7 act: -0.5; ADAM10 inh: 1.1; PLCg1 inh: 3.2; ADAM17 inh: 11.4*; HGIII-sPLA2 inh: -0.1; PLC-beta3 inh: 3.9; ADAM10 ctr: -8.3; ADAM17 confirm: 0.9
